Reference: the supplement of paper PMC11732987, “Enantioselective OTUD7B fragment discovery through chemoproteomics screening and high-throughput optimisation” (Communications Chemistry, 2025)

Assays:
Test in all cases: log2 ratio of Biotin-Ahx-Ub-VS probe labelling (fragment/DMSO); higher = less target engagement (more negative = stronger competition), active = hit call of the paper (q ≤ 0.05, log2 ratio ≤ -1)
Conditions in all cases: compound concentration: 200 uM; treatment time: 3 h
[1] = biological target: T1, OTUD6B (UniProt Q8N6M0)
T1 sequence (whole entry): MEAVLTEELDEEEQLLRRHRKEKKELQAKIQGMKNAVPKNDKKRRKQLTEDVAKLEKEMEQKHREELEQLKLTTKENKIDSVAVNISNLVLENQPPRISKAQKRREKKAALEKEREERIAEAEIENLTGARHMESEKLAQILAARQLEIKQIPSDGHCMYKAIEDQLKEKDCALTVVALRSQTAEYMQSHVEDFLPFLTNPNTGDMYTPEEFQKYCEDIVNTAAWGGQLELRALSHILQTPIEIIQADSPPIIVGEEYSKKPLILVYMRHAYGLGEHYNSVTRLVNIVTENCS
In short: (§1)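 HEK293T lysate (495 µg per sample, in Tris/CHAPS/IGEPAL buffer with protease inhibitors) was exposed in triplicate for 3 h to fragment at 200 µM or to vehicle, then to Biotin-Ahx-Ub-VS at 0.5 µM final for 1 h. Labelled DUBs were enriched on NeutrAvidin, digested with LysC and trypsin, and analysed by diaPASEF LC-MS/MS. Spectronaut label-free quantities were normalised to the global median, and values are average log2 ratios of fragment over vehicle from an unpaired t-test. Only proteins with ≥2 unique peptides were used.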

[2] = biological target: T2, OTUD7B (UniProt Q6GQQ9)
T2 sequence (whole entry): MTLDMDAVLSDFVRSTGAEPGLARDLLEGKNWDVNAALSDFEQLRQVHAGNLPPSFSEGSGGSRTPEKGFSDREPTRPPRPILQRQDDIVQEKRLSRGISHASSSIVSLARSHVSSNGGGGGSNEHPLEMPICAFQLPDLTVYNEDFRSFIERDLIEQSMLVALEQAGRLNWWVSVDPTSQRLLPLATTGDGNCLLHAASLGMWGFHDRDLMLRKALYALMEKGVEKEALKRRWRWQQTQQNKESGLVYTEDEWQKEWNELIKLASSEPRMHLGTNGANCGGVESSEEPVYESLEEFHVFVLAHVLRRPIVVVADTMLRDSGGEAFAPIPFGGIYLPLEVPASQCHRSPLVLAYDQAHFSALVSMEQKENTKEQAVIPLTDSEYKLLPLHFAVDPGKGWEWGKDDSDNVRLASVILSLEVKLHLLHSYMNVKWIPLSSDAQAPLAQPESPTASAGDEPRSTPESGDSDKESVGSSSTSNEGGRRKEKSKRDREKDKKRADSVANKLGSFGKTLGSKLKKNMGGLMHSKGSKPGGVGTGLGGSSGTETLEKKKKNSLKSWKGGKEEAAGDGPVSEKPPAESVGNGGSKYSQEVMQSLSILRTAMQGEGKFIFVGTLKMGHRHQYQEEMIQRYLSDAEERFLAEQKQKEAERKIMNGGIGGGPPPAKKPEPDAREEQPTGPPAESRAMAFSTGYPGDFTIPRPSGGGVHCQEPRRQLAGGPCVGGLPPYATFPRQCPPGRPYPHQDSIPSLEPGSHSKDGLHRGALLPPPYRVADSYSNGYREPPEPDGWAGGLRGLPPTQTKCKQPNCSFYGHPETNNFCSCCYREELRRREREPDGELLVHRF
In short: as §1

[3] = biological target: PRPF8 (UniProt Q6P2Q9)
In short: as §1

[4] = biological target: T3, PSMD7 (UniProt P51665)
T3 sequence (whole entry): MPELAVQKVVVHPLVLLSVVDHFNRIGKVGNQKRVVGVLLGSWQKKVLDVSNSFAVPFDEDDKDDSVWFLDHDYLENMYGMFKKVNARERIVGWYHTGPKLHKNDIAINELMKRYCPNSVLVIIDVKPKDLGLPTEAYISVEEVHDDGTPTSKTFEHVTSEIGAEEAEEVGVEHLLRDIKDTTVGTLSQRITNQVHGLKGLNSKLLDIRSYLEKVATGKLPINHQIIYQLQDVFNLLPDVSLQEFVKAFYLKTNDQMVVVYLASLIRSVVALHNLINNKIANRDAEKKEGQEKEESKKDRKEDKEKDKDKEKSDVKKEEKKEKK
In short: as §1

[5] = biological target: UCHL1 (UniProt P09936)
In short: as §1

[6] = biological target: T4, UCHL3 (UniProt P15374)
T4 sequence (whole entry): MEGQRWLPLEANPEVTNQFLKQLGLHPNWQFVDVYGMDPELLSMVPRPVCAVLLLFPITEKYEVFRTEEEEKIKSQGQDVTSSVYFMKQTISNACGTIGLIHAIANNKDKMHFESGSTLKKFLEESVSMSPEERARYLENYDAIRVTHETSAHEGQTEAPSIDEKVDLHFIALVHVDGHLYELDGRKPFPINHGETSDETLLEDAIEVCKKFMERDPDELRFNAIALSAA
In short: as §1

[7] = biological target: T5, UCHL5 (UniProt Q9Y5K5)
T5 sequence (whole entry): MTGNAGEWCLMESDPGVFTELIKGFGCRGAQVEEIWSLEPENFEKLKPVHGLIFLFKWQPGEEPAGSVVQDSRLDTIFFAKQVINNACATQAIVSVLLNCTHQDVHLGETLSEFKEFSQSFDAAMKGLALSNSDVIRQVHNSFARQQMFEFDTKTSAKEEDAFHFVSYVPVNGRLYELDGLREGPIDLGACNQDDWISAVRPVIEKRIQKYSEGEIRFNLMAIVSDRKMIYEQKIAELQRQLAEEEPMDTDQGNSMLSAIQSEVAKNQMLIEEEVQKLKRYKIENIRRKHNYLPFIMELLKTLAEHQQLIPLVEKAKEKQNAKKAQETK
In short: as §1

[8] = biological target: USP10 (UniProt Q14694)
In short: as §1

[9] = biological target: T6, USP15 (UniProt Q9Y4E8)
T6 sequence (whole entry): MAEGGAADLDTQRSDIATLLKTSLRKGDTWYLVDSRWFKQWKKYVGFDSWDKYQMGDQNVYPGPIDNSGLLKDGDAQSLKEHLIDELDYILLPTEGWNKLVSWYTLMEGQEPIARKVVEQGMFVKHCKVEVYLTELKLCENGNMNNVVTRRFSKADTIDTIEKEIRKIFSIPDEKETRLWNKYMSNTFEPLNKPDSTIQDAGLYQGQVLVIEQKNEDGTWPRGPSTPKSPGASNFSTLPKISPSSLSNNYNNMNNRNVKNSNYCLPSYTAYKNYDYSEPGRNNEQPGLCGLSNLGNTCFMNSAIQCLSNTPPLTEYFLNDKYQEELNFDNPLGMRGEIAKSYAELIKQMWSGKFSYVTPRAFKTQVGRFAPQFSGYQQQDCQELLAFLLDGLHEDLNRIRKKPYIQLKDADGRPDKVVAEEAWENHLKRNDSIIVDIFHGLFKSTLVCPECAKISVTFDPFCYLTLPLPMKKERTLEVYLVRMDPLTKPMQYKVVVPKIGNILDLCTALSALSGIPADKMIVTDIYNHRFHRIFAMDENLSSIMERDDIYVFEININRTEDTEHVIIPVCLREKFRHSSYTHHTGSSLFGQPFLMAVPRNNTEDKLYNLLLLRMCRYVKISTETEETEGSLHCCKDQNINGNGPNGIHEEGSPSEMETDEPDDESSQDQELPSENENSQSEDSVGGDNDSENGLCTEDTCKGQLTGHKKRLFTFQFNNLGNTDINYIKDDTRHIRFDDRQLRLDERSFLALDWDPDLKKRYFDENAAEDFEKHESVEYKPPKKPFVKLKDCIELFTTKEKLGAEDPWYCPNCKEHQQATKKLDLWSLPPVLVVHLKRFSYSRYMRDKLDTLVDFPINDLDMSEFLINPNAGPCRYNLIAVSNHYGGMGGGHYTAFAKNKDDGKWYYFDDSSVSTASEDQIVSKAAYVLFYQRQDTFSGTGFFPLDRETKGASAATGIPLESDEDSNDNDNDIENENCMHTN
In short: as §1

[10] = biological target: USP16 (UniProt Q9Y5T5)
In short: as §1

Measured: log2 ratio of Biotin-Ahx-Ub-VS probe labelling

USP10, sequence (Q14694 whole entry): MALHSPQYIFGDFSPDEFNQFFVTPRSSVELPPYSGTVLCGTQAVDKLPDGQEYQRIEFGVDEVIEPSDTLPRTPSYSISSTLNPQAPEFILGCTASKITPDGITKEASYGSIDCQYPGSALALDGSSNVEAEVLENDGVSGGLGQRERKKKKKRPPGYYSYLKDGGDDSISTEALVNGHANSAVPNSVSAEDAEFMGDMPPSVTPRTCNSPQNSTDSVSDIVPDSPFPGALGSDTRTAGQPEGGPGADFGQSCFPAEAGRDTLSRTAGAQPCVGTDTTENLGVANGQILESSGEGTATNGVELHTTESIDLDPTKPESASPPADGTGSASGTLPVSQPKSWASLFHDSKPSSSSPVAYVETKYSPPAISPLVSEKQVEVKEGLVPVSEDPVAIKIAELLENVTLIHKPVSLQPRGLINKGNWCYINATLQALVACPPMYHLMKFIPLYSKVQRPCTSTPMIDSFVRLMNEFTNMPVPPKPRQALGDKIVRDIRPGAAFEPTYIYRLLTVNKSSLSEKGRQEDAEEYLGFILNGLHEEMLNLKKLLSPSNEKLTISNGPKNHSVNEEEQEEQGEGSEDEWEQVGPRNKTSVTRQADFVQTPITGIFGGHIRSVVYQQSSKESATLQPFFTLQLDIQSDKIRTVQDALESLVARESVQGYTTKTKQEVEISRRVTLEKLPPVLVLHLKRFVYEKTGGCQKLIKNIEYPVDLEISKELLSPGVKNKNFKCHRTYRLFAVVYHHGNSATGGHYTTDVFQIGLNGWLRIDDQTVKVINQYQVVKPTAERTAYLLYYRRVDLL
UCHL1, sequence (P09936 whole entry, looked up): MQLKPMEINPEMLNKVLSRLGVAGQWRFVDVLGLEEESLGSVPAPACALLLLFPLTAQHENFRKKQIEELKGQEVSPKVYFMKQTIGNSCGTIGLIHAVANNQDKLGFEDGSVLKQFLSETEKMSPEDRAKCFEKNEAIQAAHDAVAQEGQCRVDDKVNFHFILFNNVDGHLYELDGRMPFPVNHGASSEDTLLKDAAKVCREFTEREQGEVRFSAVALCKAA
USP16, sequence (Q9Y5T5 whole entry, looked up): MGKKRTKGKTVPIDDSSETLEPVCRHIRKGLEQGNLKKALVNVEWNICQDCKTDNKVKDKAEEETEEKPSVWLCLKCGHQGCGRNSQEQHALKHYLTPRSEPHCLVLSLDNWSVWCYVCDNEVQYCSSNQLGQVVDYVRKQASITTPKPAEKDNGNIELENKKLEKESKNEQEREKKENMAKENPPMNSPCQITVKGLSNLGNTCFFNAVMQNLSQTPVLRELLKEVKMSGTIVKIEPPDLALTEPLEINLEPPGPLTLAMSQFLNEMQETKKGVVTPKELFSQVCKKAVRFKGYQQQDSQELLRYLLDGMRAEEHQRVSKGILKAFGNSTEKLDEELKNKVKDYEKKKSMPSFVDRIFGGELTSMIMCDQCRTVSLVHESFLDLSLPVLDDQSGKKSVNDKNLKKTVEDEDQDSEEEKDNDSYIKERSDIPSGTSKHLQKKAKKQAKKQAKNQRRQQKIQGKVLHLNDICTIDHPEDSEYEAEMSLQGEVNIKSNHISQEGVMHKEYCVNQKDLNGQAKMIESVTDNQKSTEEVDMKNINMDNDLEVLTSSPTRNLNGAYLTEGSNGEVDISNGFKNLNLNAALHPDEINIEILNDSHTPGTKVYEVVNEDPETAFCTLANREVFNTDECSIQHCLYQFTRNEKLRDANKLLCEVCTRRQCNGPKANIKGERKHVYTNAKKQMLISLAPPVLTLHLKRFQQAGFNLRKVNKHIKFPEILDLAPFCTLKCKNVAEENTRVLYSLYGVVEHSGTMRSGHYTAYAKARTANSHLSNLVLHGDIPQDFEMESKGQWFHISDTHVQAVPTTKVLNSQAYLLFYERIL

COc1cccc(CN(C)C(=O)CCl)c1
active: [5] -1.22
inactive: [1] -0.198 | [2] -0.364 | [3] -0.0045 | [4] -0.109 | [6] 0.229 | [7] -0.0244 | [8] -0.22 | [9] -0.251 | [10] 0.142
